Reference: the supplement of paper PMC11732987, “Enantioselective OTUD7B fragment discovery through chemoproteomics screening and high-throughput optimisation” (Communications Chemistry, 2025)
Unmarked numbers belong to inactive results.

Key:
Experiment in all cases: log2 ratio of Biotin-Ahx-Ub-VS probe labelling (fragment/DMSO); higher = less target engagement (more negative = stronger competition), active = hit call of the paper (q ≤ 0.05, log2 ratio ≤ -1)
Settings in all cases: compound concentration: 200 uM; treatment time: 3 h
[1] = biological target: T1, OTUD6B (UniProt Q8N6M0)
T1 sequence (whole entry): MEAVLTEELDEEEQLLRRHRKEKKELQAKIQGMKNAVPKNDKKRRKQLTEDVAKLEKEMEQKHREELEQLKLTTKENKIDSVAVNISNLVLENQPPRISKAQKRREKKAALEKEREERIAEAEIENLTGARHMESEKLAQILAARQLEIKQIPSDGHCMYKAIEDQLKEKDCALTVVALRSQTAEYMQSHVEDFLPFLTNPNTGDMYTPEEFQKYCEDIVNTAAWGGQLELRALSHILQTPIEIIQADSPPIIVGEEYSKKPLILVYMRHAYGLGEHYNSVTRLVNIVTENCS
Procedure, shortened: (§1)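 Using Biotin-Ahx-Ub-VS at 0.5 µM final for 1 h, DUBs were labelled in HEK293T lysate (495 µg per sample) that had first been treated in triplicate with fragment at 200 µM or vehicle for 3 h. NeutrAvidin enrichment, LysC and trypsin digestion and diaPASEF LC-MS/MS followed. Spectronaut label-free quantities were global-median-normalised. Values are average log2 fragment/vehicle ratios by unpaired t-test, using proteins with ≥2 unique peptides.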

[2] = biological target: T2, OTUD7B (UniProt Q6GQQ9)
T2 sequence (whole entry): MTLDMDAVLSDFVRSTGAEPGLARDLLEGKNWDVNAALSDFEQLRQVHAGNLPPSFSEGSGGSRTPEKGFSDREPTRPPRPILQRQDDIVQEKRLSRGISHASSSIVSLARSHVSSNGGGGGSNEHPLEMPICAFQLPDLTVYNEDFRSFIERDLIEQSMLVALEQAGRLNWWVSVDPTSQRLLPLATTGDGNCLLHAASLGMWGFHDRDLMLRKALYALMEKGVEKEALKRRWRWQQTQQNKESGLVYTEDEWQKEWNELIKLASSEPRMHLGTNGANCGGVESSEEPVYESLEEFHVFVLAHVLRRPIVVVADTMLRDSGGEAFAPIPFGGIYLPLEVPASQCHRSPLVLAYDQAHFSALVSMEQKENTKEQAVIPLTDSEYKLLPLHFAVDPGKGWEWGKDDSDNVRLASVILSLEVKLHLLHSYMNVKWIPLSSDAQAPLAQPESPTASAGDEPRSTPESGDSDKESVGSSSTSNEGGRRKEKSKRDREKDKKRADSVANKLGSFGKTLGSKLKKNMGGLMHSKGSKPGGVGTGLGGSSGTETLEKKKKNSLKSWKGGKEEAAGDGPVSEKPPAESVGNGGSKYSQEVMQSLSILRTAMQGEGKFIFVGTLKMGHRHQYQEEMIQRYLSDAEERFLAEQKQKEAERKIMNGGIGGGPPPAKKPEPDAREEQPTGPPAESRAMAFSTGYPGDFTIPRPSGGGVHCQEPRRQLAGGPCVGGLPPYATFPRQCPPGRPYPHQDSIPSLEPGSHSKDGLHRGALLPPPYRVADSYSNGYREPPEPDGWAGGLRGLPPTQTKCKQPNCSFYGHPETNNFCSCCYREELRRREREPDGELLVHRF
Procedure, shortened: as §1

[3] = biological target: PRPF8 (UniProt Q6P2Q9)
Procedure, shortened: as §1

[4] = biological target: T3, PSMD7 (UniProt P51665)
T3 sequence (whole entry): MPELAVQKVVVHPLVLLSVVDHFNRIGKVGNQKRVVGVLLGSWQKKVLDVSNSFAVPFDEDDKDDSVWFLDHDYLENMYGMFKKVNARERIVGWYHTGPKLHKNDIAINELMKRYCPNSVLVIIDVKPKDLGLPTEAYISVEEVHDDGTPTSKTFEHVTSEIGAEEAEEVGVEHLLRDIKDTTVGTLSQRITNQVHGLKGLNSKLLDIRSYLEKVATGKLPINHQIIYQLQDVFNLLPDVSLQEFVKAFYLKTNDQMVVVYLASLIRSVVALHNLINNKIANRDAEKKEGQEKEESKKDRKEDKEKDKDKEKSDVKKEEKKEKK
Procedure, shortened: as §1

[5] = biological target: UCHL1 (UniProt P09936)
UCHL1, sequence (P09936 whole entry, looked up): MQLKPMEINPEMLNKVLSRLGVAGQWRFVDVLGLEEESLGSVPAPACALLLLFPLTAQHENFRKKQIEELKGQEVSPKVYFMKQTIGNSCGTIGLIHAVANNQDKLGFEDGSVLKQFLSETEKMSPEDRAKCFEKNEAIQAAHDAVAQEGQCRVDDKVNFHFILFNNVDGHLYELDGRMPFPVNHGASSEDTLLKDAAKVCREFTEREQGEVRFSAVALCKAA
Procedure, shortened: as §1

[6] = biological target: T4, UCHL3 (UniProt P15374)
T4 sequence (whole entry): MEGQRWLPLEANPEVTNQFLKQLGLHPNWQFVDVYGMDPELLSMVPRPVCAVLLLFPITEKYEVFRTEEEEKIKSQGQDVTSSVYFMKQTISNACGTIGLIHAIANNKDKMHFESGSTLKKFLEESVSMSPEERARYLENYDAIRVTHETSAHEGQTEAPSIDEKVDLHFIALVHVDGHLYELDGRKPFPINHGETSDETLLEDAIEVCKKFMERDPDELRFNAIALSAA
Procedure, shortened: as §1

[7] = biological target: T5, UCHL5 (UniProt Q9Y5K5)
T5 sequence (whole entry): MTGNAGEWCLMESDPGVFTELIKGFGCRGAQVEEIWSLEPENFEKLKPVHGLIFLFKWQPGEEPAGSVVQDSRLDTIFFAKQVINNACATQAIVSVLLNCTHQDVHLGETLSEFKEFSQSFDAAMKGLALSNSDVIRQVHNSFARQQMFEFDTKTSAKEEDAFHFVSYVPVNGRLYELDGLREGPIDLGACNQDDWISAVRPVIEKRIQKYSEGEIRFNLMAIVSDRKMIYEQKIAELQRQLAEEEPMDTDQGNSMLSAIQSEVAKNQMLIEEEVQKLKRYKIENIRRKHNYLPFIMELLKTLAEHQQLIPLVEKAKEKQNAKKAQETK
Procedure, shortened: as §1

[8] = biological target: USP10 (UniProt Q14694)
USP10, sequence (Q14694 whole entry): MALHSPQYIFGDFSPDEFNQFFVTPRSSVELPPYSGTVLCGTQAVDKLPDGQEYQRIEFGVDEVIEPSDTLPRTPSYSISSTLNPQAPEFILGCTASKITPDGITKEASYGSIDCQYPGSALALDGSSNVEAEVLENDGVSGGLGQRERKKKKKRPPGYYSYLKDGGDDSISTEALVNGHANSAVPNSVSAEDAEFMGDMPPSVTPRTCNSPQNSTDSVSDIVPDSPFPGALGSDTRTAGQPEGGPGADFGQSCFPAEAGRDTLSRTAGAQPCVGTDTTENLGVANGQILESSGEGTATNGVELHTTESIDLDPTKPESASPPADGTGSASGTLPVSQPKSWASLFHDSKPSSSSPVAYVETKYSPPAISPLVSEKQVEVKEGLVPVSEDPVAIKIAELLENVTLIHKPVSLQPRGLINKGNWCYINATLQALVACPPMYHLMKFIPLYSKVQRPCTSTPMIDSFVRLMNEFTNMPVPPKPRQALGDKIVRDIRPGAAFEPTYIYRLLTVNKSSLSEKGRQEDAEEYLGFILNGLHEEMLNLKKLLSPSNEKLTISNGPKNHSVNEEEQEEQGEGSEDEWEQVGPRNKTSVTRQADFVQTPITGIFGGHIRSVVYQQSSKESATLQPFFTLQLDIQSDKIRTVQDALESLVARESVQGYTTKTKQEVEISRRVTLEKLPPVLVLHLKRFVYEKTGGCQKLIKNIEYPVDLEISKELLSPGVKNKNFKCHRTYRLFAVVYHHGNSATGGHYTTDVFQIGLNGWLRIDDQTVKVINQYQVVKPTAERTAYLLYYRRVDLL
Procedure, shortened: as §1

[9] = biological target: T6, USP15 (UniProt Q9Y4E8)
T6 sequence (whole entry): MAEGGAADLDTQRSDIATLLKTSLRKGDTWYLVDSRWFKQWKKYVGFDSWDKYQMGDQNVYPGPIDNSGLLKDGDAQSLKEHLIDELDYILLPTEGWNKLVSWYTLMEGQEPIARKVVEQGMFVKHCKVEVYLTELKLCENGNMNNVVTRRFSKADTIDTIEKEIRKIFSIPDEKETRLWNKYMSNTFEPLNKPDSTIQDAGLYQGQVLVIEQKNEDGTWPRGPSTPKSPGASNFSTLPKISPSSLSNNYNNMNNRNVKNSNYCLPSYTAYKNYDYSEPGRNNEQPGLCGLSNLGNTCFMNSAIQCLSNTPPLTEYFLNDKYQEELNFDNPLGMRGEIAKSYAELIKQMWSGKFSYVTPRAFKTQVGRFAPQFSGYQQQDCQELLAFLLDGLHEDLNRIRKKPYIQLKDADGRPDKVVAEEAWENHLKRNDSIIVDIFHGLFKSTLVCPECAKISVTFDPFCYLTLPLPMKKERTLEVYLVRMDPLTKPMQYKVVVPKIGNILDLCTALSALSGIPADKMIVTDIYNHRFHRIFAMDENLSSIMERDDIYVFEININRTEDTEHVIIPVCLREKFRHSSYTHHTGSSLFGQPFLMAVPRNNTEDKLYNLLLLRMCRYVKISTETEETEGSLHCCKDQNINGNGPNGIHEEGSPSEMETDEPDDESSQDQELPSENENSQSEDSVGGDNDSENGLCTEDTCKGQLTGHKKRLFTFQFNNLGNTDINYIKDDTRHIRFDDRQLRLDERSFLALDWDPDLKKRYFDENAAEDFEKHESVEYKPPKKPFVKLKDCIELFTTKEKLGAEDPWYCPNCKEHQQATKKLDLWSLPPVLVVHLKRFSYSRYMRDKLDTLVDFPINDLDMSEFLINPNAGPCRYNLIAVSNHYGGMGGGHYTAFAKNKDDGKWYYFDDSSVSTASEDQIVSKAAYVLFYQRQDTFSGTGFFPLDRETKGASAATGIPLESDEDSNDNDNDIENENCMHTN
Procedure, shortened: as §1

Cc1noc(N2CCN(C(=O)CCl)CC2)n1.Cl was tested, and the “log2 ratio of Biotin-Ahx-Ub-VS probe labelling” value (shortened to “log2 ratio”) [1] was -0.229, the “log2 ratio” value [2] was -0.413 and the “log2 ratio” value [3] was -0.079. The “log2 ratio” value [4] was 0.128, the “log2 ratio” value [5] was -1.52 (active) and the “log2 ratio” value [6] was 0.0214. For the same compound, the “log2 ratio” value [7] was -0.188, the “log2 ratio” value [8] was -0.076 and the “log2 ratio” value [9] was -0.285.
